# Laboratory results published in PubChem BioAssay.
# Assays:
# [1] = tested on: Human papillomavirus type 1a protein E7 (residues 44-93); assay: HPV1a E7 fragment binders on microarrays, primary screen, biochemical, small-molecule microarray, residues 44-93, 635 nm fluorescence (AID 1108); settings: small-molecule microarray binding, fluorescence 635 nm; higher = more signal;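 note: E7 fragment applied at 1 µg/mL in TBST for 1 h at 4 C; score combines spot fluorescence with its signal to noise ratio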
# [2] = modulators of HCV replicon luciferase signal, primary screen, HCV replication inhibitor project, Huh7 cells, luciferase reporter (AID 1109); settings: 48 h, higher = more signal;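 note: huh7 hepatoma cells harbouring a luciferase neomycin HCV replicon reporter; luciferase luminescence as measure of HCV replicon replication; test concentration not given here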
# [3] = target: Left-right determination factor 2 (Homo sapiens) (UniProt O00292); assay: LEFTY2 binders on small-molecule microarrays, primary screen, biochemical, small-molecule microarray, 635 nm fluorescence scan (AID 1110); settings: LEFTY2 binding, higher = more signal
# Left-right determination factor 2 (Homo sapiens), sequence (O00292 whole entry, looked up): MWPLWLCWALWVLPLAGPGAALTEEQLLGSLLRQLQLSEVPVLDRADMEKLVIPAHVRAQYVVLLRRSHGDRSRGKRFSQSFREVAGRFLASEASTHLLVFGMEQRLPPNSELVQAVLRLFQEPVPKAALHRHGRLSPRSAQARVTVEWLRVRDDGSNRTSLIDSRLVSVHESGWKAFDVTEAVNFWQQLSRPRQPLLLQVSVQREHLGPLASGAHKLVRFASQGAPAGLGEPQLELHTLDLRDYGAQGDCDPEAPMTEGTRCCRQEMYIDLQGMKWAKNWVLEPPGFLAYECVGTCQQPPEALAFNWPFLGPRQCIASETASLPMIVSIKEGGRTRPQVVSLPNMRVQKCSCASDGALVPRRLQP
# [4] = target: Calmodulin-1 (Homo sapiens) (UniProt P0DP23); assay: CALM1 binders on microarrays, EGTA buffer, profiling panel, biochemical, small-molecule microarray, Cy5-labelled CALM1 (AID 1111); settings: Cy5-CALM1 binding fluorescence, higher = more signal;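 note: labelled calmodulin applied in Tris saline Tween buffer holding calcium plus EGTA and DTT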
# [5] = target: Calmodulin-1 (Homo sapiens) (UniProt P0DP23); assay: calcium-bound CALM1 binders on microarrays, profiling panel, artefact control for SMM control-protein annotation, biochemical, small-molecule microarray, Cy5-labelled CALM1, plus calcium (AID 1112); settings: Cy5-CALM1 binding fluorescence, higher = more signal;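 note: score merges spot fluorescence with signal to noise from triplicate slides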
# [6] = small-molecule microarray binders of probe aWnt5a, primary screen, biochemical, biotinylated probe, 635/667 nm fluorescence (AID 1113); settings: higher = more signal;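 note: score merges 667 nm fluorescence intensity with signal-to-noise per printed feature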
# [7] = small-molecule microarray binders of probe aShh, primary screen, biochemical, biotinylated probe, 635/667 nm fluorescence (AID 1114); settings: higher = more signal;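 note: probe is biotin-labelled aShh protein from a stem cell growth factor screen; measures binding of labelled protein to compounds printed on the slide; score merges feature fluorescence at 667 nm with signal-to-noise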
# [8] = small-molecule microarray binders of probe aNog, primary screen, biochemical, biotinylated probe, 635/667 nm fluorescence (AID 1115); settings: higher = more signal;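 note: probe is biotinylated aNog protein used at 0.15 µg/mL for 1 h at 4 C; z-score combines 667 nm fluorescence of each spot with its signal to noise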
# [9] = target: Torsin-1A-interacting protein 1 (Homo sapiens) (UniProt Q5JTV8); assay: LAP1 binders from COS7 cell lysate, primary screen, small-molecule microarray, 635/667 nm fluorescence (AID 1116); settings: COS7-hLAP1 lysate binding, 635 nm fluorescence, higher = more signal
# Torsin-1A-interacting protein 1 (Homo sapiens), sequence (Q5JTV8 whole entry, looked up): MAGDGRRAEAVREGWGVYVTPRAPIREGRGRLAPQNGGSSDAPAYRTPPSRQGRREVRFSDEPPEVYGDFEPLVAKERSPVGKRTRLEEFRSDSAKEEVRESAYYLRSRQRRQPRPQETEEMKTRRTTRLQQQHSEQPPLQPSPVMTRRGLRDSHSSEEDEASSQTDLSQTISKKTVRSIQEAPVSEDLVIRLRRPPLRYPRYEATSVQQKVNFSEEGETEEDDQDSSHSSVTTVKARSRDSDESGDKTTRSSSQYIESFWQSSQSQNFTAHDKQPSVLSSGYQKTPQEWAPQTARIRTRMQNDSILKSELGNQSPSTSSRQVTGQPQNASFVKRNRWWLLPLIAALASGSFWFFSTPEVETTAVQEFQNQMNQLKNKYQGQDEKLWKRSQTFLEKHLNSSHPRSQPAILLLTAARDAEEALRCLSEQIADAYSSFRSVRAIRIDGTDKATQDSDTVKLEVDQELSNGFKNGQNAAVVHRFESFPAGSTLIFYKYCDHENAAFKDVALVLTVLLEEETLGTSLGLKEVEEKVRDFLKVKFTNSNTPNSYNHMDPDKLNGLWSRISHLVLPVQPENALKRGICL
# [10] = target: Alpha-bungarotoxin (Bungarus multicinctus) (UniProt P60615); assay: alpha-bungarotoxin binders on microarray, profiling panel, artefact control for SMM control protein annotation, biochemical, small-molecule microarray, Alexa647 label, 635/667 nm fluorescence (AID 1117); settings: alpha-BTX-A647 binding fluorescence, higher = more signal
# Alpha-bungarotoxin (Bungarus multicinctus), sequence (P60615 whole entry, looked up): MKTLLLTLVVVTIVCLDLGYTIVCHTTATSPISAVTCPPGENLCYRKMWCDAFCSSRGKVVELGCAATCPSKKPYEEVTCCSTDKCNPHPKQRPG
compound,measurement,setting,value
COCCOC(=O)N1C(=O)[C@@]2(c3cc(C#CCC(C(=O)OC)C(=O)OC)ccc31)[C@H](c1ccc(O)cc1)N1[C@H](c3ccccc3)[C@H](c3ccccc3)OC(=O)[C@H]1[C@@H]2C(N)=O,composite z-score,[1],0.698
same,z-score,[2],-0.633
same,composite z-score,[3],0.715
same,composite z-score,[4],0.537
same,composite z-score,[5],-0.259
same,composite z-score,[6],0.0297
same,composite z-score,[7],0.0469
same,composite z-score,[8],1.29
same,composite z-score,[9],1.03
same,composite z-score,[10],0.944
O=c1cccc(CCc2ccccc2)o1,composite z-score,[1],0.744
same,z-score,[2],0.237
same,composite z-score,[3],0.103
same,composite z-score,[4],-0.408
same,composite z-score,[5],-0.262
same,composite z-score,[6],-0.118
same,composite z-score,[7],0.0952
same,composite z-score,[8],-0.0827
same,composite z-score,[9],-0.684
same,composite z-score,[10],1.04
COCCOC(=O)N1C(=O)[C@@]2(c3ccccc31)[C@H](c1ccc(O)cc1)N1[C@H](c3ccccc3)[C@H](c3ccccc3)OC(=O)[C@H]1[C@@H]2C(=O)N1CCc2cc(OC)c(OC)cc2C1,composite z-score,[1],0.607
same,z-score,[2],-1.47
same,composite z-score,[3],1.01
same,composite z-score,[4],0.889
same,composite z-score,[5],0.579
same,composite z-score,[6],-0.0819
same,composite z-score,[7],-0.214
same,composite z-score,[8],-0.533
same,composite z-score,[9],0.811
same,composite z-score,[10],0.789
COCCOC(=O)N1C(=O)[C@@]2(c3ccccc31)[C@H](C(=O)Nc1nc3ccccc3s1)[C@H]1C(=O)O[C@H](c3ccccc3)[C@H](c3ccccc3)N1[C@@H]2c1ccc(OCCO)cc1,composite z-score,[1],1.37
same,z-score,[2],-2.05
same,composite z-score,[3],0.382
same,composite z-score,[4],1.31
same,composite z-score,[5],0.773
same,composite z-score,[6],0.135
same,composite z-score,[7],-0.0626
same,composite z-score,[8],0.544
same,composite z-score,[9],0.96
same,composite z-score,[10],1.6
CC(=O)Nc1cc(Br)ccc1C(=O)O,composite z-score,[1],0.688
same,z-score,[2],-0.0912
same,composite z-score,[3],-0.229
same,composite z-score,[4],0.908
same,composite z-score,[5],0.762
same,composite z-score,[6],-0.096
same,composite z-score,[7],0.0556
same,composite z-score,[8],-0.122
same,composite z-score,[9],-0.134
same,composite z-score,[10],0.424
C[N+](C)(C)CCCCCCNC(=O)[C@H]1C[C@H]2C(=O)N3CCC[C@H]3C(=O)N2[C@H]1c1ccc(O)cc1,composite z-score,[1],1.41
same,z-score,[2],0.741
same,composite z-score,[3],0.26
same,composite z-score,[4],0.0573
same,composite z-score,[5],-0.965
same,composite z-score,[6],-0.178
same,composite z-score,[7],0.0639
same,composite z-score,[8],-0.29
same,composite z-score,[9],0.541
same,composite z-score,[10],-0.37
CC(C)C[C@@H]1NC(=O)[C@@H]2C[C@H](C(=O)NCCCCCC[N+](C)(C)C)[C@H](c3ccc(O)cc3)N2C1=O,composite z-score,[1],1.15
same,z-score,[2],0.0338
same,composite z-score,[3],0.424
same,composite z-score,[4],0.669
same,composite z-score,[5],-1.15
same,composite z-score,[6],-0.208
same,composite z-score,[7],0.246
same,composite z-score,[8],-0.158
same,composite z-score,[9],0.912
same,composite z-score,[10],2
COc1ccc(CCNC(=O)[C@@]2(c3ccc([N+](=O)[O-])cc3)CC(=O)N(CC34CC5CC(CC(C5)C3)C4)[C@@H]2c2ccc(CO)cc2)cc1,composite z-score,[1],1.42
same,z-score,[2],-3.38
same,composite z-score,[3],0.614
same,composite z-score,[4],0.581
same,composite z-score,[5],0.084
same,composite z-score,[6],-0.0202
same,composite z-score,[7],0.2
same,composite z-score,[8],-0.0281
same,composite z-score,[9],0.299
same,composite z-score,[10],0.155
O=C(O)[C@H]1C[C@H]2C(=O)NCC(=O)N2[C@H]1c1ccc(O)cc1,composite z-score,[1],-0.008
same,z-score,[2],1.81
same,composite z-score,[3],0.205
same,composite z-score,[4],-0.559
same,composite z-score,[5],-0.0282
same,composite z-score,[6],-0.147
same,composite z-score,[7],-0.214
same,composite z-score,[8],-0.312
same,composite z-score,[9],0.519
same,composite z-score,[10],2.03
CC(C)c1ccc(NN2C(C(O)c3cccc(O)c3)C=CC3C(=O)N(c4ccccc4)C(=O)C32)cc1 (stereo not given),composite z-score,[1],1.43
same,z-score,[2],0.141
same,composite z-score,[3],-0.136
same,composite z-score,[4],1.93
same,composite z-score,[5],0.904
same,composite z-score,[6],-0.0583
same,composite z-score,[7],0.0588
same,composite z-score,[8],1.78
same,composite z-score,[9],1.5
same,composite z-score,[10],1.31
CC(C)OC(=O)CC(=O)CC(O)c1ccc(C#N)cc1 (stereo not given),composite z-score,[1],0.443
same,z-score,[2],-0.259
same,composite z-score,[3],-0.461
same,composite z-score,[4],-1.49
same,composite z-score,[5],-1.46
same,composite z-score,[6],-0.0405
same,composite z-score,[7],-0.156
same,composite z-score,[8],-0.397
same,composite z-score,[9],1.67
same,composite z-score,[10],1.75
C=CCOC(=O)[C@@H]1[C@H]2C(=O)O[C@H](c3ccccc3)[C@H](c3ccccc3)N2[C@H](c2ccc(OCCOC(=O)[C@@H]3C[C@@H]4C(=O)NCC(=O)N4[C@@H]3c3cccc(OCCO)c3)cc2)[C@@]12C(=O)Nc1ccc(I)cc12,composite z-score,[1],1.43
same,z-score,[2],-1.54
same,composite z-score,[3],0.949
same,composite z-score,[4],0.689
same,composite z-score,[5],-0.0508
same,composite z-score,[6],-0.0735
same,composite z-score,[7],-0.043
same,composite z-score,[8],1.07
same,composite z-score,[9],-1.86
same,composite z-score,[10],1.75
C=CCNC(=O)[C@@H]1[C@H]2C(=O)O[C@H](c3ccccc3)[C@H](c3ccccc3)N2[C@H](c2ccccc2OCCO)[C@@]12C(=O)Nc1ccc(C#CC3=CCCCC3)cc12,composite z-score,[1],1.41
same,z-score,[2],-3.27
same,composite z-score,[3],0.604
same,composite z-score,[4],1.09
same,composite z-score,[5],0.17
same,composite z-score,[6],-0.0523
same,composite z-score,[7],0.0611
same,composite z-score,[8],-0.278
same,composite z-score,[9],0.668
same,composite z-score,[10],1.24
O=C1[C@]2(CO)C=C(Br)[C@@H](C[C@@H]2c2ccccc2)[C@@]12CO2,composite z-score,[1],-0.728
same,z-score,[2],-3.08
same,composite z-score,[3],0.218
same,composite z-score,[4],-0.567
same,composite z-score,[5],-0.322
same,composite z-score,[6],-0.0165
same,composite z-score,[7],-0.221
same,composite z-score,[8],-0.158
same,composite z-score,[9],-0.563
same,composite z-score,[10],-0.0487
CCOC(=O)C1=C[C@@H](CC)N(S(=O)(=O)c2ccc(C)cc2)[C@H]1c1ccccc1,composite z-score,[1],1.36
same,z-score,[2],-2.23
same,composite z-score,[3],0.0917
same,composite z-score,[4],1.07
same,composite z-score,[5],0.26
same,composite z-score,[6],0.0799
same,composite z-score,[7],-0.0709
same,composite z-score,[8],0.925
same,composite z-score,[9],0.905
same,composite z-score,[10],0.54
CCOC(=O)C1=CCC(c2ccc([N+](=O)[O-])cc2)N(S(=O)(=O)c2ccc(C)cc2)C1 (stereo not given),composite z-score,[1],1.08
same,z-score,[2],-2.35
same,composite z-score,[3],-0.087
same,composite z-score,[4],0.279
same,composite z-score,[5],0.548
same,composite z-score,[6],-0.0644
same,composite z-score,[7],0.138
same,composite z-score,[8],0.61
same,composite z-score,[9],0.304
same,composite z-score,[10],0.159
O=C1C2C=CC(C(O)c3ccc(-c4ccccc4)s3)N(n3cnnc3)C2C(=O)N1Cc1ccccc1 (stereo not given),composite z-score,[1],0.423
same,z-score,[2],-0.602
same,composite z-score,[3],-0.253
same,composite z-score,[4],-0.164
same,composite z-score,[5],-0.377
same,composite z-score,[6],-0.096
same,composite z-score,[7],0.0062
same,composite z-score,[8],0.141
same,composite z-score,[9],0.585
same,composite z-score,[10],0.399
COCCOC(=O)N1C(=O)[C@@]2(c3cc(C#CCCO)ccc31)[C@H](c1ccccc1OCCO)N1[C@H](c3ccccc3)[C@H](c3ccccc3)OC(=O)[C@H]1[C@@H]2C(=O)N1CCN(c2ncccn2)CC1,composite z-score,[1],1.43
same,z-score,[2],-1.92
same,composite z-score,[3],1.15
same,composite z-score,[4],1.33
same,composite z-score,[5],0.569
same,composite z-score,[6],0.203
same,composite z-score,[7],0.141
same,composite z-score,[8],0.435
same,composite z-score,[9],1.16
same,composite z-score,[10],0.994
